Hits are enriched below; roughly 3% of the tested compounds scored in any of these assays.
esBAF inh – Bmi1 luciferase reporter increase in mESCs, primary screen, esBAF inhibitor project, mouse ES cells, Bmi1 luciferase knock-in, single point | 24 h; 100% = twice the neutral-well signal | reporter increase, % at 12.5 µM | 350,000 compounds, 2% hits | AID 602393, 2012; in the data active = activation above about 40%; inconclusive = no clear call, values can overlap the other calls;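 also: 0% = median of the plate's neutral control wells and 100% = double that signal; a rise in the Bmi1 reporter signal indicates esBAF inhibition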
MITF TRPM1 HTS – activators of MITF-driven TRPM1 promoter reporter, primary screen, cell-based, SK-MEL-5, luciferase, single point. 300,000 compounds, 0.75% hits. activation, % at 12.5 µM. AID 588334, 2011. SK-MEL-5 TRPM1-promoter luciferase, 24 h; % of positive control, neutral wells = 0;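 active = mean activation of at least 80% with every replicate also reaching 80%; inconclusive = mean reaches 80% but some replicate falls short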;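 also: 0% = neutral control wells and 100% = parthenolide positive control wells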
Wnt act – Wnt/beta-catenin pathway activators, primary screen, cell-based, plate reader, single point. activation, % at 9.35 µM. AID 743398, 2014. 300,000 compounds, 1.2% hits. Wnt/beta-catenin reporter cell assay, activator; in the data active = activation above about 30%, passing the limit was not always enough; inconclusive = no clear call, values can overlap the other calls;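 also: 0% = neutral control wells and 100% = positive control wells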
C2C12 statin – suppressors of statin myotoxicity in C2C12 myotubes, primary screen, cell-based, single point, plate reader. rescue of ATP level, % at 7.49 µM. 330,000 compounds, 0.78% hits. C2C12 myotubes + simvastatin, ATP luminescence, 48 h; scaled: DMSO 0, geranylgeraniol control 100. AID 602340, 2012;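 active = mean ATP rescue above about 67%, or every replicate alone reaching that limit, limit read from the data, passing the limit was not always enough; inconclusive = no clear call, values can overlap the other calls; inactive = mean under the limit and some replicate under it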;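 also: myotubes were challenged with 10 µM simvastatin during compound exposure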
Active calls of the source: *; ? = inconclusive; . = not tested or not shown.

SMILES	esBAF inh	MITF TRPM1 HTS	Wnt act	C2C12 statin
CCC(=O)N[C@H]1CC[C@@H](CC(=O)NCc2ccccc2OC)O[C@H]1CO	-2	.	.	4
C=CCn1c(=O)c(C#N)cc2c(=O)n3ccccc3nc21	-7	7	-1	-1
CO[C@H]1CN(C)C(=O)c2cc(NC(=O)NC(C)C)ccc2OC[C@@H](C)N(Cc2cncnc2)C[C@H]1C	3	.	.	-5
O=C(c1ccccc1)c1ccccc1	0	16	-2	3
O=C(CSc1nnnn1C1CCCC1)c1ccc2c(c1)OCCO2	81*	74	?	-4
Cc1cc(C)n(C(=O)CCCC(=O)n2nc(C)cc2C)n1	-3	-1	.	-3
Brc1ccc(Nc2nc(-c3cccnc3)cs2)cc1	.	26	0	.
CC(C)Sc1nc(SCC(=O)NCc2ccco2)c2c3c(sc2n1)COC(C)(C)C3	?	24	.	129*
O=C1NCCN/C1=C\C(=O)c1ccc(F)cc1	.	26	15	.
C#CNC(=O)C1(CC=C)CCNCC1	5	9	-3	100*
Cc1cc(C(=O)COC(=O)C2=NNC(=O)CC2)c(C)n1-c1ccccc1	-39	-29	-4	141*
CC(=O)N(C)C[C@H]1Oc2ncc(C#CC3(O)CCCC3)cc2C(=O)N([C@H](C)CO)C[C@@H]1C	-1	.	.	12
C[C@H]1CCCCO[C@H](CN(C)Cc2ccncc2)[C@@H](C)CN([C@@H](C)CO)C(=O)c2cc(NC(=O)CCCN(C)C)ccc2O1	-8	.	.	-17
O=c1[nH]c(=O)c2ccccc2o1	.	.	0	.
C#CCSc1nnc(-c2ccc(OC)cc2)o1	43*	68	38*	13
CC(C)(C)OC(=O)N/N=C\C=C\c1ccc2c(c1)OCO2	.	119*	55*	.
O=C(O)c1ccc(N/N=C/c2cc3c(cc2[N+](=O)[O-])OCO3)cc1	67*	-24	-2	-16
CCOc1c2ccc(C(=O)NCCc3cccs3)cc2nn1CC	45*	63	32*	-23
COc1cc2sc3ccc(-c4ccc(CN5CCOCC5)cc4)cc3c(=O)c2cc1OC	20	-4	22	-7
COc1ccc(NC(=O)Nc2ccc3c(c2)CC(=O)N([C@H](C)CO)C[C@H](C)[C@@H](CN(C)S(=O)(=O)c2ccccc2)O3)cc1	-4	.	.	2
O=C(Nc1nc2ccc(Cl)cc2s1)C1CCCO1 (stereo unspecified)	49*	61	.	4
O=C(Nc1ccc(Cl)cc1)NC1(C(=O)NCCCN2CCOCC2)CCCCC1	1	.	.	3
CC(=O)C[C@@H](O)CC(=O)[C@@H]1OC(=O)CCCCCCc2ccccc21	-5	-4	-2	112*
Cc1cc(NC(=O)CSc2nc3ccsc3c(=O)n2Cc2ccccn2)n[nH]1	21	56	0	93*
O=C(Cn1ccc2ccccc2c1=O)NCCC(=O)N1CCN(C(=O)c2ccco2)CC1	-2	0	-1	78*
SMILES	esBAF inh	MITF TRPM1 HTS	Wnt act	C2C12 statin
C[C@@H](NC(=O)C[C@@H]1C[C@@H]2c3cc(NC(=O)C4CCOCC4)ccc3O[C@@H]2[C@H](CO)O1)c1ccccc1	2	.	.	0
C[C@@H]1CCCCO[C@H](CN(C)CC2CCCCC2)[C@H](C)CN([C@@H](C)CO)C(=O)c2cc(NS(=O)(=O)c3cn(C)cn3)ccc2O1	3	.	.	16
O=c1/c(=C\c2ccc(F)cc2)sc2n1CCCN=2	.	73	53*	.
COc1ccc(CCC(=O)Nc2nc3ccccc3[nH]2)cc1	46*	40	.	4
Cc1c(C(=O)Nc2cccc([N+](=O)[O-])c2)csc1-c1ccccc1	50*	56	.	-20
O=C(N[C@H]1CC1c1ccccc1)c1ccc([N+](=O)[O-])cc1 (stereo partly specified)	.	74	35*	.
CCOC(=O)c1cnc(SCC(=O)c2ccccc2)nc1N	16	97*	.	-5
COc1ccc(-c2ccc3n(c2=O)C[C@@H]2[C@@H](CO)[C@H](C(=O)N(C)C)[C@H]3N2Cc2cccnc2)cc1	-5	.	.	1
CC(NC(=O)c1noc2c1CCCCC2)c1ccccc1 (stereo unspecified)	45*	23	0	2
CC(=O)Nc1ccccc1C(=O)C(=O)Nc1ccccc1	35*	-2	3	.
CCCC(=O)Nc1ccc2c(c1)C(=O)N(C)C[C@@H](OC)[C@@H](C)CN(C(=O)CC1CC1)[C@@H](C)CO2	0	.	.	-2
C[n+]1nc(Nc2ccccc2)sc1-c1ccc(O)cc1	-3	5	0	7
O=C(C[C@H]1C=C[C@H](NC(=O)c2cccc(F)c2)[C@@H](CO)O1)NCCN1CCCC1	-6	.	.	-5
O=C(CCc1ccccc1)c1ccc2c(c1)OCCCO2	76*	122*	.	2
O/N=C(/CCc1ccccc1)c1ccc2c(c1)OCCO2	46*	92*	9	3
COc1ccc(CN(C)C[C@H]2Oc3ccc(NS(=O)(=O)c4ccc(F)cc4)cc3CC(=O)N([C@H](C)CO)C[C@H]2C)cc1	-4	.	.	69*
O=C(Nc1cc(Br)ccc1O)c1cc(-c2ccco2)on1	.	56	9	.
CC(=O)Oc1cc(OC(C)=O)c2c(C)cc(=O)oc2c1	3	.	0	97*
O=C(NCc1cn2ccsc2n1)c1cccc(C(F)(F)F)c1	2	-18	.	-1
C[C@H]1CCCCO[C@@H](CN(C)C(=O)NC2CCCCC2)[C@@H](C)CN([C@@H](C)CO)C(=O)c2cc(NC(=O)Nc3cccc4ccccc34)ccc2O1	0	.	.	96*
CCOC(=O)C1(Cc2ccccc2Cl)CCN(C(=O)c2cc(C)on2)CC1	35	20	4	-5
Cn1cnnc1SCC(=O)N1CCN(C(=O)c2ccco2)CC1	.	-11	2	.
O=C(CCN1CCc2ccccc21)c1ccc2c(c1)OCCO2	38	29	.	115*
C[C@H]1CCCCO[C@@H](CN(C)C(=O)c2ccccc2)[C@@H](C)CN([C@@H](C)CO)C(=O)c2cc(NC(=O)c3ccncc3)ccc2O1	-16	.	.	-16
O=C(NCC1CC1)[C@@H]1[C@@H](CO)[C@@H]2Cn3c(ccc(-c4ccccc4)c3=O)[C@@H]2N1Cc1cocn1	1	.	.	8
SMILES	esBAF inh	MITF TRPM1 HTS	Wnt act	C2C12 statin
OC(COc1cccc2ccccc12)CN1CCCC1 (stereo unspecified)	-2	.	-3	-10
O=C(c1ccccc1)N1C[C@@H]2[C@H](c3ccccc31)[C@H](CO)N2C(=O)CN1CCOCC1	2	.	.	9
O=S(=O)(NCc1ccco1)c1ccc(S(=O)(=O)N2CCCCC2)cc1	-3	5	-2	118*
O=C(CCNC(=O)c1ccccc1Cl)Nc1nc(-c2ccccc2Cl)cs1	55*	6	5	11
C[C@H]1CN([C@@H](C)CO)C(=O)c2cc(NC(=O)C3CC3)ccc2O[C@@H]1CN(C)CC1CCCCC1	-1	.	.	81*
CCOc1ccc(C(=O)Nc2nc(C)cc(C)n2)cc1[N+](=O)[O-]	-5	0	-2	93*
O=C(CC(=O)c1ccncc1)c1ccccc1	.	12	16	.
